Reference: PubChem BioAssay AID1626 (SRMLSC, 2009)
“And” between values parts separate entries of the source, which are not always exact repeats. Equal entries are not always repeated. About 2,000 (0.91%) of roughly 220,000 compounds were called active. Not shown: some 2% with an inconclusive outcome. No stated cut-off is given here; in the data, inconclusive means inhibition above about 80% without an active follow-up result; inactive means below that; test concentration not stated here. The list is a sample of the results. Results with a measured potency or affinity are listed apart.

Test: M. tuberculosis H37Rv growth inhibitors, H37Rv strain (AID 1626);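 further: bacteria incubated seven days before Alamar blue readout; 0% = bacteria only wells and 100% = bacteria with antibiotic wells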
Conditions: hits give high values, concentration not given here
For `CC(=O)c1cccc(N(CC(=O)N2CCCCC2)S(C)(=O)=O)c1`, the inhibition was 1.7% (inactive). For `CCOc1cc(NC(=S)NCC2CCCO2)c(OCC)cc1NC(=O)c1ccc(F)cc1` (stereo not drawn), the inhibition was 1.9% (inactive). For `COc1ccc(-c2[nH]ncc2CNCCn2cccn2)c(F)c1`, the inhibition was -7% (inactive). In the case of `COc1ccccc1OCC(O)CNCc1ccc2c(c1)OCO2` (stereo not drawn), the inhibition was -7.62% (inactive). For `CCCCN=Cc1c(C)[nH]n(-c2ccccc2)c1=S`, the inhibition was -2.18% (inactive). With `Cc1[nH]n(-c2ccccc2)c(=O)c1C=NCCc1ccccc1` the inhibition was 0.59% (inactive). For `CS/C(=C\[N+](=O)[O-])Nc1ccc(F)cc1`, the inhibition was 3.42% (inactive). In the case of `O=C(CN1CCCc2ccccc21)NC(=O)NC1CCCCC1`, the inhibition was 6.06% (inactive). With `O=C(NC(Nc1nc2ccccc2s1)(C(F)(F)F)C(F)(F)F)c1ccccc1` the inhibition was -8.04% (inactive). In the case of `O=C(NC(Nc1nc2ccc([N+](=O)[O-])cc2s1)(C(F)(F)F)C(F)(F)F)c1cccnc1`, the inhibition was 5.87% (inactive). With `Cc1cc2nnc(SCC(=O)NCc3cccs3)n2c(N)n1` the inhibition was -5.08% (inactive). In the case of `COc1ccc(-c2nn(-c3ccccc3)cc2/C=N/NC(N)=S)cc1OC`, the inhibition was 2.96% (inactive). With `COc1ccc(-c2nn(-c3ccccc3)cc2/C=N/n2cnnc2)cc1OC` the inhibition was -15.3% (inactive). In the case of `CCCn1nnnc1NC(=O)COc1ccc(CC)cc1`, the inhibition was 0.65% (inactive). With `CC(=O)N1N=C(c2cccnc2)OC1c1ccccc1Cl` (stereo not drawn) the inhibition was 2.68% (inactive). For `C/C(=C\C(=S)Nc1ccccc1)Nc1ccccc1`, the inhibition was 4.78% (inactive). In the case of `COc1ccc(N/C(C)=C/C(=S)Nc2ccccc2)cc1`, the inhibition was 29.2% (inactive). For `O=C(CS)Nc1ccc2ccccc2c1`, the inhibition was -9.08% (inactive). In the case of `NC(=O)c1ccc(NC(=O)COC(=O)/C=C/c2cccs2)cc1`, the inhibition was -2.1% (inactive). For `CCCCC(=O)Nc1ccc(C)c(O)c1`, the inhibition was 2.73% (inactive). With `Cc1ccc(NC(=O)COC(=O)/C=C/c2cccs2)cc1` the inhibition was -0.47% (inactive). With `CC(C)CC(=O)Nc1ccc2ccccc2c1` the inhibition was 85.1% (inactive) and -4.53% (inactive). For `CCCCC(=O)Nc1cccc(NC(=O)CC)c1`, the inhibition was 3.01% (inactive). For `O=S(=O)(CCOc1ccccc1)c1nc2ccccc2[nH]1`, the inhibition was -6.66% (inactive). With `COCCCn1c(SCC(=O)Nc2nc3ccccc3s2)nnc1-c1ccoc1C` the inhibition was 4.35% (inactive). With `Cc1cc(C)c(S(=O)(=O)N2CCCCC2)c(C)c1N(C)S(=O)(=O)c1ccc(Cl)cc1` the inhibition was 1.13% (inactive). In the case of `CCOc1nc(C)ccc1-c1noc(CC)n1`, the inhibition was -1.19% (inactive). In the case of `CCOC(=O)C1CSC(CC(=O)Nc2ccc(Cl)cc2)C(=O)N1` (stereo not drawn), the inhibition was -6.13% (inactive). For `OC1(CNCc2cn[nH]c2-c2cc3ccccc3o2)CCCCC1`, the inhibition was -6.25% (inactive). With `COc1cccc(-n2c(SCc3c(C)noc3C)nnc2-c2cccc(S(=O)(=O)N(C)C)c2)c1` the inhibition was 4.97% (inactive). With `Cc1ccccc1OCc1csc(N)n1` the inhibition was 3.59% (inactive). With `CN=C(C)c1c(O)c2ccccc2oc1=O` the inhibition was -1.28% (inactive). For `CC(C)N(C(=O)Cn1c(SCC(=O)Nc2nccs2)nc2ccccc21)C(C)C`, the inhibition was 0.44% (inactive). In the case of `CC(=O)N1N=C(c2cccc(Br)c2)OC12CCCC2`, the inhibition was -8.1% (inactive). For `CC(=O)Nc1ccc2ccccc2c1`, the inhibition was 12.4% (inactive). With `CCC(=O)Nc1ccc(-c2csc(C)n2)cc1` the inhibition was 45.9% (inactive). For `CCOC(=O)C(C(=O)OCC)C(Nc1ccccc1)c1ccccc1` (stereo not drawn), the inhibition was 1.08% (inactive). In the case of `CCOC(=O)CS(=O)(=O)c1ccc2ccccc2c1`, the inhibition was -12.2% (inactive). In the case of `Cc1nc(-c2ccc(NC(=O)CC(C)C)cc2)cs1`, the inhibition was 31.2% (inactive). With `CC(=O)CC(=O)Nc1ccc(Nc2ccccc2)cc1` the inhibition was 6.81% (inactive). In the case of `O=C(Nc1ccc(Cl)c([N+](=O)[O-])c1)ONC1=NCCCCC1`, the inhibition was 0.03% (inactive). For `CCCNC(=O)NC(=O)CN1C(=O)NC(C)(c2ccc(C)cc2)C1=O` (stereo not drawn), the inhibition was -1.35% (inactive). With `CC(C(N)=O)N1C(=O)C2C3C=CC(C3)C2C1=O` (stereo not drawn) the inhibition was -3.12% (inactive). For `Cc1ccc(-c2cc(C(=O)NCc3cccnc3)no2)cc1`, the inhibition was 3.89% (inactive). In the case of `Cc1ccc(NC(=S)NCCc2c[nH]c3ccccc23)c(C)c1`, the inhibition was 4.17% (inactive). In the case of `Cc1nn(C)cc1/C=C/C(=O)c1cccs1`, the inhibition was 2.82% (inactive). For `Cc1c(/C=C/C(=O)c2cccs2)cnn1C`, the inhibition was -1.78% (inactive). In the case of `CCN(CC)C(=S)SCC(=O)Nc1ncc2c(n1)CC(C)(C)CC2=O`, the inhibition was 1.56% (inactive). For `CC(=O)C1=C(C)NC(SCC(=O)c2cc(Cl)ccc2Cl)=C(C#N)C1c1ccco1` (stereo not drawn), the inhibition was 15.3% (inactive). In the case of `CC(=O)C1=C(C)NC(SCC(=O)c2ccccc2)=C(C#N)C1c1ccco1` (stereo not drawn), the inhibition was 43.6% (inactive). In the case of `CC(=O)C1=C(C)NC(SCC(=O)c2ccc(Cl)cc2)=C(C#N)C1c1ccco1` (stereo not drawn), the inhibition was 50% (inactive). For `CC1=C(C(=O)Nc2ccccc2)C(c2ccco2)C(C#N)=C(SCC(=O)Nc2cccc(C)c2C)N1` (stereo not drawn), the inhibition was 4.09% (inactive). In the case of `CC(=O)C1=C(C)NC(SCC(=O)c2ccc(Cl)cc2Cl)=C(C#N)C1c1ccco1` (stereo not drawn), the inhibition was 12.4% (inactive). With `CCOc1ccccc1NC(=O)CSC1=C(C#N)C(c2ccco2)C(C(=O)Nc2nc3ccccc3s2)=C(C)N1` (stereo not drawn) the inhibition was 49.1% (inactive). In the case of `CC(=O)C1=C(C)NC(SCC(N)=O)=C(C#N)C1c1ccco1` (stereo not drawn), the inhibition was -4.99% (inactive). In the case of `CC(=O)C1=C(C)NC(SCc2ccc(C#N)cc2)=C(C#N)C1c1ccco1` (stereo not drawn), the inhibition was -1.27% (inactive). With `CN1CCN(C(=O)c2cc3nc(-c4ccc(F)cc4)cc(C(F)(F)F)n3n2)CC1` the inhibition was -1.56% (inactive). In the case of `CC(C)OP(=O)(OC(C)C)C(O)c1ccc(Br)cc1` (stereo not drawn), the inhibition was -5.46% (inactive). In the case of `O=S(=O)(c1ccc(Cl)s1)N1CCC(Cc2ccccc2)CC1`, the inhibition was -5.95% (inactive). In the case of `O=C(Nc1cccc([N+](=O)[O-])c1)c1ccc(N2CCCC2=O)cc1`, the inhibition was 3.44% (inactive). For `COc1cc(C(=O)NNC(=O)c2ccoc2C)cc(OC)c1OC`, the inhibition was -3.54% (inactive). For `COc1ccc(C)cc1NC(=O)COC(=O)C1CCN(C(=O)c2ccc(Cl)cc2)CC1`, the inhibition was 3.93% (inactive). With `Cc1ccc(NC(=O)Cn2c(O)c(N=NC(=O)c3ccncc3)c3ccccc32)cc1` the inhibition was -1.42% (inactive).
